Shown are actives, neighbours in structure and some others; about 6% of the full set was active somewhere.
D1 agonist – human D1 receptor agonism. HEK293 T-REx D1 cells, calcium flux, agonist mode. activation, % at 2 µM. 1% of 360,000 active. AID 504660; in the data active = activation above about 30%; note: 0% is about no effect
Target sequence (P21728 whole entry, looked up): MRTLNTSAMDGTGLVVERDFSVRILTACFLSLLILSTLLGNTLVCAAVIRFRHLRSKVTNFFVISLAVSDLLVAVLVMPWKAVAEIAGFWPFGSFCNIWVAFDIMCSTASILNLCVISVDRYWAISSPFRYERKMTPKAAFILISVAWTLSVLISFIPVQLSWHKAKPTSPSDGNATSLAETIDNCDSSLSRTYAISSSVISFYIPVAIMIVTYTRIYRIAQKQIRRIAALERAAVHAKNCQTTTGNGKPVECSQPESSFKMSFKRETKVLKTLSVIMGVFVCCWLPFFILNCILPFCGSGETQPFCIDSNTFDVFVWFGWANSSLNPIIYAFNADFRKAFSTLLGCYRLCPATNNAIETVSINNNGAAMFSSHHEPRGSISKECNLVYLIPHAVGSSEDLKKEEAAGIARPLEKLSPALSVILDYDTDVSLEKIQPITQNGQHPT
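Agonism was scored from calcium flux recorded over 180 s (1 read/s) after pintool compound addition, following a 10-cycle baseline. Cells were inducible force-coupled HEK293 TREx D1, plated overnight at 30 C and loaded with no-wash calcium dye.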
D3 ag – activates the human D3 dopamine receptor. D3R DiscoveRx beta-arrestin cells, luminescence, 90 min. max activation, %. P35462. 0.58% of 410,000 active. AID 652048; in the data active = max activation above about 30%; note: 0% is about no effect
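Agonist mode: compounds and dopamine controls were applied to plated cells for 90 min at 37 degrees C after an overnight attachment at 1500 cells/well. Luminescent read-out followed 30 - 60 minutes at room temperature with DiscoveRx detection reagent.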
D1 antag – blocks dopamine activation of the human D1 receptor | HEK293 TREx D1 cells, calcium flux, dopamine EC80; active compounds read low | activity change, negative = inhibition, % at 10 µM | 3.2% of 360,000 active | AID 504652; in the data active = activity change below about -30%; note: % is set by controls: 0 for no effect and ±100 for the full control effect
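HEK293 T-REx cells expressing inducible, force-coupled D1 receptor; no-wash Ca dye, 30–90 min RT. Cmpd → 180 s read at 1 Hz → EC80 DA → 180 s read.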
D1 potentiator – potentiators of human D1 dopamine receptor. P21728. HEK293 TREx D1 cells, calcium flux, dopamine EC20 potentiation. potentiation, % at 10 µM. 0.036% of 360,000 active; in the data active = potentiation above about 30%; note: 0% is about no effect
DRD3 antagonist – D3 dopamine receptor (human) antagonism | P35462 | D3R cells, DiscoveRx beta-arrestin luminescence, antagonist mode; active compounds read low | max response, negative = inhibition, % | 2.5% of 360,000 active | AID 652054; in the data active = max response below about -50%; inconclusive = no clear call, values can overlap the other calls; note: % is set by controls: 0 for no effect and ±100 for the full control effect
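Cells plated overnight at 1500 cells/well, then exposed to library compounds with dopamine controls for 90 minutes at 37 degrees C. DiscoveRx reagent added for 30–60 minutes at room temperature; luminescence read, quantitative HTS format.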
The depositor's hits bear a star; ? = inconclusive; . = no result shown; ! = not active in a repeat.

SMILES	D1 agonist	D3 ag	D1 antag	D1 potentiator	DRD3 antagonist
COc1ccc(OC)c(C2Nc3c(C)cc(C)cc3-c3cc(C)nn32)c1 (centres undefined)	2	-6	-6	-3	.
Cc1ccc(NC(=O)CN2C(=O)C(c3ccc(F)cc3)=NC2(C)C)c(C)c1	2	3	16	-3	.
O=C(c1cccnc1)N1C2CCC1CC(O)(c1ccc(F)cc1)C2 (centres undefined)	2	-28	5	1	-57*
Cn1c(-c2ccc(F)c(F)c2)cc2onc(-c3ccccc3)c2c1=O	4	35*	-16	-9	20
CCCc1nc(SCC(=O)c2ccc(OC)cc2)c2ccccc2n1	4	33*	4	-8	36
NC(N)=N/N=C/c1cccc([N+](=O)[O-])c1O	2	-14	7	-5	-15
N#Cc1c(-c2ccccc2)cc(-c2ccc(O)cc2)nc1N	6	1	-42*	2	-5
CC(C)(C)C(=O)NNC(=O)C1CC1(c1ccccc1)c1ccccc1 (centres undefined)	1	45*	-2	-2	19
COc1cc(C(=O)Nc2cnc(NC(=O)C(C)C)cc2C)cc(OC)c1OC	1	-4	-47*	-9	-28
CC(C)CCNC(=O)C(=O)NCCC1=CCCCC1	2	-2	-47*	-3	22
O=C1O[C@@H](c2ccccc2)C[C@@H](O)[C@H](O)CCCc2ccccc21	.	-13	.	.	-55*
CCc1ccccc1NC(=O)Cn1nc(C)c2nn(-c3ccc(Cl)cc3)c(C)c2c1=O	3	-5	11	1	.
COC(=O)c1c(NS(=O)(=O)c2cccs2)sc2c1CCCC2	1	-4	18	19	-57*
CC(C)Oc1cccc(NC(=O)C2CCN(S(=O)(=O)Cc3ccccc3)CC2)c1	-1	-10	-7	-1	.
Cc1cccc(C)c1NC(=O)Cn1nnc(C(=O)Nc2c(C)cccc2C)c1N	2	6	5	3	.
COc1ccc(NS(=O)(=O)c2ccc(NC(=O)C3CCCO3)cc2)cc1 (centres undefined)	14	-1	0	1	16
CCC(C)c1ccccc1OCCOCCN1CCCC1 (centres undefined)	10	-25	-30*	-18	-52*
CCc1ccc(S(=O)(=O)N(C(=O)Oc2ccccc2)c2ccc3oc(C)c(C(=O)OC)c3c2)cc1	1	-1	0	1	.
CCOc1ccc(Br)cc1CNCCSc1nnnn1-c1ccccc1	106*	-19	-38*	1	.
COc1ccc(NC(=O)c2c(C)nn(-c3ccccc3)c2Cl)cc1	0	10	-20	-16	0
Cc1ccc(-c2nc(N)sc2CC(=O)OCC(=O)NCCC(C)C)cc1	1	-3	-57*	-5	-16
O=c1c2ccccc2nc(/C=C/c2ccccc2)n1CCCO	2	9	10	0	30
Cc1cc2c(s1)c1cnn(Cc3cccc(F)c3)c(=O)c1n2C	0	.	5	1	.
COc1ccc(-c2ccc(CCC(=O)O)n2CC(=O)Nc2cccc(Cl)c2C)cc1	-2	-6	-17	0	.
COc1cc(C(=O)N(Cc2ccc(F)cc2)Cc2ccco2)cc(OC)c1OC	2	-1	-11	0	.
SMILES	D1 agonist	D3 ag	D1 antag	D1 potentiator	DRD3 antagonist
O=C(N/N=C/c1cc([N+](=O)[O-])ccc1O)c1c[nH]c2ccccc12	0	-5	-15	-5	-29
COc1ccc(-n2ncc(Cl)c(Cl)c2=O)cc1	1	-7	-9	-8	-74*
COCCNC(=O)c1onc(CSc2ccc(F)c(F)c2)c1C(=O)NCCOC	.	30*	.	.	0
Cc1ccc(C)c(NC(=O)Cn2cc(S(=O)(=O)N3CCCC3)c(S(=O)(=O)N3CCCC3)c2)c1	1	5	7	-9	.
Cn1c(Cc2ccc3c(c2)OCO3)nnc1SCC(=O)NC1CCCC1	1	.	-33*	-11	.
CCCCNc1c(-c2ccc(-c3ccc(OC)cc3)c(OC)c2)nc2ccccn12	.	102*	.	.	188
CCSc1nc(-c2ccco2)ccc1C#N	-1	4	7	-8	-54*
O=C(Cc1ccccc1[N+](=O)[O-])OCC(=O)c1c[nH]c2ccccc12	2	2	-38*	-5	1
COCCN(C(=O)COC(=O)/C=C/c1ccco1)c1c(N)n(Cc2ccccc2)c(=O)[nH]c1=O	1	1	-23	0	13
O=C(CN1C(=O)CC(c2ccc(F)cc2)=Nc2ccccc21)NCc1ccccc1Cl	3	-17	-46*	2	.

Screening results as filed in PubChem BioAssay.
